TDP1 cell CPT: growth inhibition of DT40 Tdp1-/-;hTDP1 cells with camptothecin (screen for TDP1 inhibitors). chicken DT40 Tdp1-/-;hTDP1 cells + 20 nM CPT, ATP luminescence, 48 h. Potency, µM (highest dose often 46.2 µM), for the others: top-dose activity change, negative = growth inhibition, hits mostly inhibitors. actives 12% (n = 420,000); note: potency is the fitted concentration of half-maximal effect; % is set by controls: 0 for no effect and ±100 for the full control effect; nearly all actives have a fitted effect of over 55% in size
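Chicken DT40 Tdp1-/- cells stably complemented with human TDP1 were seeded at 400 cells/well in medium containing 20 nM camptothecin, exposed to pin-transferred compounds, and grown at 37 °C for at least 48 hr. Viability was read as ATP luminescence.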
IL1B secr inh: inflammasome signaling inhibition, IL-1 beta readout; THP-1 LPS/ATP IL-1B secretion, AlphaLISA, 16 h; stronger effect = lower value; activity change, % at 57.5 µM; actives 4.7% (n = 360,000); AID 743279; in the data active = activity change below about -50%; inconclusive = mostly about -30% to -49%; note: % is set by controls: 0 for no effect and ±100 for the full control effect
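THP-1 cells pretreated 1 hr with compounds (up to 57.5 uM final), then stimulated with LPS (250 ng/mL final) plus ATP (1.25 mM final); secreted IL-1B measured by AlphaLISA after 16 hr, decreased signal indicating inhibition.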
ClpP mod: qHTS Assay for Activators of ClpP; ATP-dependent Clp protease proteolytic subunit (Bacillus subtilis (strain 168)), P80244; Potency, µM (top dose mostly 57.5 µM), without a hit: top-dose activity change, negative = active; actives 1.9% (n = 340,000); purified B. subtilis ClpP, FRET peptide cleavage, 20 min; active = well fitted falling curve with a large enough effect; inconclusive = small, poorly fitted or top-dose-only effect; inactive = no such curve, though single readings can be large or run the other way; note: potency is the fitted concentration of half-maximal effect; the source files actives as falling curves though it sought activators and does not explain the sign; nearly all actives have a fitted effect of over 65% in size
Target sequence (P80244 whole entry, looked up): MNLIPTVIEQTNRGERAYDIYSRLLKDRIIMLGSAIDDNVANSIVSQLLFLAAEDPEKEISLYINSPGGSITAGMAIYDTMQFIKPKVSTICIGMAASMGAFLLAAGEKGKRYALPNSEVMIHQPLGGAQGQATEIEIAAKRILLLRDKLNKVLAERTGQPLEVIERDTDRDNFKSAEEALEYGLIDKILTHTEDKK
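Buffer: 100 mM Tris/HCl pH8, 100 mM KCl, 0.05% low protease BSA, 2.5% glycerol, 0.01% Tween-20. ClpP 10 microg/mL final; 20 min RT; delta FRET normalized to ADEP and DMSO controls.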
D3 antag: blocks the human D3 dopamine receptor; actives 2.5% (n = 360,000); max response, negative = inhibition, %; AID 652054; D3R cells, DiscoveRx beta-arrestin luminescence, antagonist mode; stronger effect = lower value; in the data active = max response below about -50%; inconclusive = no clear call, values can overlap the other calls; note: % is set by controls: 0 for no effect and ±100 for the full control effect
Target sequence (P35462 whole entry, looked up): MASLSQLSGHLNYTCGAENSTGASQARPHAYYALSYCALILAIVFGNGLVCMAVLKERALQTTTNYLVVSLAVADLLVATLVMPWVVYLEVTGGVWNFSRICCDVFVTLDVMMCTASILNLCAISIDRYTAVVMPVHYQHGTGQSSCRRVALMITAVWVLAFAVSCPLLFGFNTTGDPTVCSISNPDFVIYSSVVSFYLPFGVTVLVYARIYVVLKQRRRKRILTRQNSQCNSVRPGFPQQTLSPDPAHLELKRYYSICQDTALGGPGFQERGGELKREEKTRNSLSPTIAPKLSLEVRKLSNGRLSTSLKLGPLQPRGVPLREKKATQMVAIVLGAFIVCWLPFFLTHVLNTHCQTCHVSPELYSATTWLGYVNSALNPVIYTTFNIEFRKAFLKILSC
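Cells plated overnight at 1500 cells/well, then exposed to library compounds with dopamine controls for 90 minutes at 37 degrees C. DiscoveRx reagent added for 30–60 minutes at room temperature; luminescence read, quantitative HTS format.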
D3 ag: activates the human D3 dopamine receptor | P35462 | D3R DiscoveRx beta-arrestin cells, luminescence, 90 min | max activation, % | actives 0.58% (n = 410,000) | AID 652048; in the data active = max activation above about 30%; note: 0% is about no effect
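Agonist mode: compounds and dopamine controls were applied to plated cells for 90 min at 37 degrees C after an overnight attachment at 1500 cells/well. Luminescent read-out followed 30 - 60 minutes at room temperature with DiscoveRx detection reagent.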
DT40 TDP1 no CPT: qHTS for Inhibitors of human tyrosyl-DNA phosphodiesterase 1 (TDP1): qHTS in cells in absence of CPT; DT40 Tdp1-/- hTDP1 cells, no CPT, ATP luminescence, 48 h; Potency, µM (top dose mostly 46.2 µM), inactives show top-dose activity change, negative = growth inhibition, actives largely listed as inhibitors; actives 15% (n = 420,000); note: potency is the fitted concentration of half-maximal effect; % is set by controls: 0 for no effect and ±100 for the full control effect; nearly all actives have a fitted effect of over 55% in size
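Readout: luminescence from CellTiter-Glo after 30 min in the dark at RT. Cells: DT40 Tdp1-/- with stable hTDP1, 400/well. Exposure: compounds alone, ≥48 hr, 37 °C.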
* hit, by the source's call; i = inactive; ? = inconclusive; nt = no result shown; ! = not active in a repeat. Rows were chosen to be rich in hits. Some 21% of all compounds tested hit in one or more screens of this group. Unless noted, calls come from the whole dose curve; as a rule, active = well fitted inhibition curve with a large enough effect; inconclusive = small, poorly fitted or top-dose-only effect; inactive = flat fitted curve, though single readings scatter.

SMILES	TDP1 cell CPT	IL1B secr inh	ClpP mod	D3 antag	D3 ag	DT40 TDP1 no CPT
COC(=O)C1C2CC3c4[nH]c5cc(OC)ccc5c4CCN3CC2CC(OC2CCCCO2)C1OC (stereo not given)	?	-14	-30%	8	-8	?
CCOc1cccc(C(=O)NC(=S)Nc2ccc(N3CCN(CC)CC3)cc2)c1	?	?	nt	-6	-11	23µM*
C/C=C(/CC[C@@H](C)[C@H]1CC[C@H]2C3=CC[C@H]4[C@H](C)[C@@H](O)CC[C@]4(C)[C@H]3CC[C@]12C)C(C)C	-6%	nt	nt	nt	9	-21%
COc1cc2c(NC3CCN(C)CC3)nc(N3CCCN(C)CC3)nc2cc1OCCN(C)CCN(C)C	-8%	nt	4%	nt	nt	-9%
COc1cccc(C(CNC(=O)C2CCN(C(=O)Nc3ccccc3)CC2)N(C)C)c1 (stereo not given)	8%	-9	1%	55	-2	-2%
N#C/C(=C(/O)CCl)c1nc2ccccc2[nH]1	2.6µM*	-95*	1%	-14	-1	5.2µM*
CCCCNc1c(-c2cccc(-c3cc(C(C)=O)cs3)c2)nc2cc(C)ccn12	?	-80*	-9%	26	7	?
Cn1c(NCc2ccccc2Cl)nc2ccccc21	-21%	?	0%	-18	-10	?
COc1cccc(C2=CC(c3ccc(N(C)C)cc3)n3nnnc3N2)c1 (stereo not given)	21µM*	-3	-4%	1	-5	13µM*
C=CCNC(=S)NNC(=O)c1ccc(OCCCC)cc1	-13%	8	12%	8	4	-25%
CCOC(=O)Cc1ccc(NC(=O)N2CCOc3ccc(C)cc32)cc1	?	nt	0%	nt	-10	?
CCCC#Cc1ccc2c(c1)O[C@H](CN(C)S(=O)(=O)c1cccc(OC)c1)[C@H](C)CN([C@H](C)CO)S2(=O)=O	15µM*	-16	-3%	0	3	16µM*
Cc1csc(NC(=O)COc2ccc3c(c2)CCC3)n1	-18%	-14	2%	-30	0	-22%
COc1cccc(NC(=O)N(Cc2c[nH]c3ccccc23)C2CCCCCC2)c1	12µM*	nt	-3%	nt	-3	9.2µM*
CN(C)c1ccc(-c2ccnc3c2CC(C)(C(=O)Nc2ccc(F)c(Cl)c2)O3)cc1 (stereo not given)	?	23	5%	-24	69*	?
CNC(=S)N/N=C/c1ccc(-c2cccc(C(=O)O)c2)o1	9.2µM*	19	nt	10	0	8.2µM*
O=C(C[C@H]1C/C=C\CCC(=O)OC[C@H]2CCCN2C1=O)NCCO	9%	16	-2%	3	6	14%
CCc1nnc(N2C(=O)c3ccccc3C2(O)c2ccccc2)s1 (stereo not given)	-19%	-18	nt	-3	-8	?
COC(=O)c1ccccc1NC(=O)NCc1ccc2c(c1)OCO2	-1%	-2	0%	14	-2	-7%
COc1ccccc1CNc1ncnc2c1nnn2C	15%	nt	-4%	nt	3	-3%
CC(C)N1CCN(c2ccc(OCC3COC(Cn4cncn4)(c4ccc(Cl)cc4Cl)O3)cc2)CC1 (stereo not given)	?	-53*	-11%	-20	-14	?
Cc1cc(Br)ccc1S(=O)(=O)NCc1ccccc1	-27%	-14	0%	1	0	1%
CCOc1cc(N2CCOCC2)c(OCC)cc1NC(=O)COC(=O)c1ccc(Cl)nc1	-17%	-5	nt	5	6	-20%
Cc1ccccc1-c1cc2nccc(-c3cc(Cl)ccc3O)n2n1	-27%	nt	1%	nt	-6	?
O=C(C1CCCN(c2ncnc3c2nc2n3CCCCC2)C1)N1CCCCC1 (stereo not given)	?	35	1%	7	2	?
SMILES	TDP1 cell CPT	IL1B secr inh	ClpP mod	D3 antag	D3 ag	DT40 TDP1 no CPT
Cc1nc(Nc2ccc3c(c2)OCCO3)c2c(C)c(C)sc2n1	?	-15	-2%	4	19	21µM*
CC1CCN(Cc2nc(Cl)c3c4c(sc3n2)CCC4)CC1	18µM*	-96*	1%	-6	-3	13µM*
S=C(N/N=C/c1ccc2ncccc2c1)Nc1ccccc1	23µM*	-11	1%	-7	-5	21µM*
CCOC(=O)[C@]12CCC=C1N(Cc1ccc3c(c1)OCO3)C(=O)[C@H](CC(=O)NCCCCc1ccccc1)C2	?	-69*	-10%	-1	-10	21µM*
COc1cc2nc(N3CCCN(C)CC3)nc(OC3CCN(C)CC3)c2cc1OC	?	nt	4%	nt	nt	14µM*
COc1cccc(NC(=O)CN(C)C(=O)c2ccc(OCc3ccccc3)c(OC)c2)c1	3%	-9	0%	-11	-8	-4%
O=c1cc(C(F)(F)F)[nH]c2c(OC(F)(F)F)cccc12	-19%	-59*	nt	33	15	?
CCOC(=O)Nc1ccc(NCc2ccc(F)cc2)nc1N	?	-15	-28%	-6	4	16µM*!
COc1ccc(Cl)cc1NC(=O)C1CCCN(c2ncnc3c2nc2n3CCCCC2)C1 (stereo not given)	8.2µM*	31	nt	4	-3	8.2µM*
COc1ccc(C(=O)NCCc2nnc(SCC(=O)Nc3ccccc3)n2C)cc1	-16%	24	-4%	-23	-2	-21%
CS(=O)(=O)N1CCC(Oc2cccc(C(=O)NCCCOc3cccnc3)c2)CC1	?	10	-2%	9	1	?
O=C(/C=C/c1cccc(Br)c1)NC1CCN(Cc2ccccc2)CC1	?	-78*	nt	-61*	-9	23µM*
CCOC(=O)c1ccccc1N/C=C/C(=O)c1cccs1	?	23	3%	2	-8	21µM*
CCOc1ccccc1NC(=O)CSc1ccc(-c2ccco2)nn1	?	i	-4%	15	3	?
OCC[C@H]1C[C@@H](O)[C@H](O)[C@@]2(CCCO2)O1	-12%	9	-6%	10	-8	16%
CCOC(=O)CCSc1nc(C)c2cc(OC)ccc2n1	-19%	20	25µM*	4	0	-8%
CCCCCCCCCCCCCCCC[n+]1ccc(/C=C/c2c[nH]c3ccccc23)cc1	0.89µM*	nt	-1%	nt	nt	0.71µM*
COc1ccccc1C(=O)Nc1ccc(S(=O)(=O)Nc2ncccn2)cc1	-7%	nt	-1%	nt	10	0%

Compound activity: PubChem BioAssay, National Center for Advancing Translational Sciences (NCATS)
